Sampled rows, rich in hits. Any-hit rate of the full collection: about 7%.
rCAG binder: r(CAG) repeat RNA binding; 370,000 tested, 1.3% active; inhibition, % at 3 µM; TO-PRO-1 dye displacement fluorescence;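 active means inhibition above the plate cutoff, the mean of all test compounds on that plate plus 3 SD, cut at about 35% in these data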;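 further: higher means more dye released from RNA so lower well fluorescence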
ADAM17 inh: inhibitors of human ADAM17 | 370,000 tested, 0.83% active | inhibition, % at 6.95 µM | recombinant ADAM17, EDANS/DABCYL FRET peptide cleavage;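 active means inhibition above the mean of compounds lying between control limits plus 3 SD, set per campaign, cut at about 8.5% in these data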
GRIN3A LBD mod: modulators (binders) of human NR3A ligand-binding domain | NR3A LBD differential scanning fluorimetry, Tm shift; 0% = protein alone, 100% = glycine-bound protein | Tm shift relative to glycine control, % at 25 µM | 340,000 tested, 2.5% active;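 active means melting temperature shift of at least 10% of the positive control shift, at one fixed dose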
AHR activator: activates the human aryl hydrocarbon receptor. AHR-responsive luciferase reporter cells, luminescence. P35869. 320,000 tested, 2.5% active. activation, % at 5 µM. AID 2796; in the data active means activation above about 47%
ADAM10 inh: ADAM10 inhibition, QFRET primary screen; recombinant ADAM10, EDANS/DABCYL FRET peptide cleavage, 3 h; inhibition, % at 7 µM; 370,000 tested, 0.62% active; AID 720582;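 active means inhibition above a per-campaign cutoff equal to the mean of compounds falling between control-based bounds plus 3 SD, cut at about 20% in these data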
proKLK7 act: activators of human kallikrein-7 zymogen. P49862. purified proKLK7, EDANS-DABCYL substrate fluorescence; 100% is mature enzyme control, 0% vehicle. activation, % at 7 µM. 370,000 tested, 0.9% active;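 active means activation above the mean of all tested compounds plus 3 SD, computed per campaign excluding outliers beyond control limits, cut at about 13% in these data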
Numbers stand for hits; - = inactive; . = no result shown.

SMILES	rCAG binder	ADAM17 inh	GRIN3A LBD mod	AHR activator	ADAM10 inh	proKLK7 act
COc1ccc(/C=N/n2cc(-c3ccccc3)nc2N)cc1	.	.	-	68	.	.
CCCCc1c(-c2ccccc2OC)ncn1Cc1ccccc1C	-	-	.	.	-	-
COc1ccc(-c2nc(CCNS(=O)(=O)c3ccc4c(c3)OCCO4)cs2)cc1	-	-	-	-	-	-
Cn1c(SCC(=O)NCC2CCCO2)nc2c([nH]c3ccccc32)c1=O (configuration not stated)	-	-	-	-	-	-
O=C(CSc1nc2ccccc2o1)Nc1nc(-c2ccccc2)cs1	-	-	12.1	-	-	-
CCCOc1ccc(NC(=O)CC2Nc3ccccc3NC2=O)cc1 (configuration not stated)	-	-	-	-	-	-
COc1ccc(F)cc1-c1cc(C(=O)Nc2cccnc2)[nH]n1	-	-	.	.	-	-
C1=C(c2ccccc2)CCN(c2nc3ccccc3n3cnnc23)C1	-	-	-	78.7	-	-
COc1cc(NC(=O)C2CCCN(S(=O)(=O)c3ccc4[nH]c(=O)ccc4c3)C2)cc(OC)c1 (configuration not stated)	-	-	12	-	-	-
COc1ccccc1C(CC(=O)Nc1ccc(Cl)cc1)c1ccc(OC(C)C)cc1 (configuration not stated)	-	-	12	-	-	-
Cc1cc(N/N=C/c2ccc(Cl)cc2)nc(NCc2ccccc2)n1	-	-	27	-	-	-
CCN(CC)C(=O)O[C@H]1CC[C@@]23CCCN2C(=O)CCC[C@H]3[C@H]1C	.	-	.	.	-	.
Clc1ccc(-c2n[nH]c3c2CCCC3)cc1	-	-	-	55.6	-	-
CN1CCc2c1nc1ccccc1c2N (tested in a mixture with another compound)	-	-	-	-	-	-
COC1=CC(C)C2CC3OC(O)CC4C(C)=C(OC)C(=O)C(C2(C)C1=O)C34C (configuration not stated)	-	-	.	.	-	-
O=C(Nc1c(C(=O)C2CC2)oc2ccccc12)c1ccc(Cl)cc1	-	-	-	-	-	-
O=c1oc2cc(OCc3ccc(F)cc3F)ccc2cc1-c1ccc2ccccc2n1	.	.	.	97	.	.
COc1ccc(NC(=O)CSc2ncn(-c3ccccc3)n2)cc1Cl	-	-	28	-	-	-
c1ccc(Nc2nc(-c3ccccc3)nc3ccccc23)cc1	-	-	11.2	-	-	-
CN(C)CCNc1ccc(Cl)cc1[N+](=O)[O-]	-	-	-	-	-	-
O=S1(=O)c2ccccc2OC(COCc2ccccc2)CN1Cc1ccccc1 (configuration not stated)	-	-	18	.	-	-
Cc1ccc(Cn2cc(CN3[C@H](C)COc4cc(Br)ccc4S3(=O)=O)nn2)cc1	-	-	.	.	-	-
Cc1cc(N2CCN(CC(C)(C)O)C[C@H]2C)ccc1N1CCN(Cc2ccccc2)[C@@H](C)C1	-	-	.	.	-	-
Cc1ccc(CN2CC(N3CCC[C@@H]3C)CS2(=O)=O)cc1 (some centres not stated)	-	-	.	.	-	-
O=C(N/N=C/c1cccs1)c1ccc(NC(=O)c2ccccc2Cl)cc1	-	-	18.2	-	-	-
O=C(/C=C(\O)c1ccccc1)C(=O)NNC(=O)c1ccccc1	-	-	-	-	-	-
S=C(NCC1CCCCC1)Nc1ccc(Oc2ccccc2)cc1	-	-	16	-	-	-

From PubChem
